Experimental data as given in PMC7862700, “An all-to-all approach to the identification of sequence-specific readers for epigenetic DNA modifications on cytosine”.

What was measured:
Experiment in all cases: DAPPL (digital affinity profiling via proximity ligation, sequencing); 10 mM Tris-HCl pH 7.5, 50 mM NaCl, 1 mM DTT, 4% glycerol, room temperature, 30 min; GST-TFs on glutathione beads, 16-mer random dsDNA library, 0.1% formaldehyde crosslink after washing; high values mean tight binding
FLI1 = biological target: T1, FLI1 (Homo sapiens, UniProt Q01543 1-452); conditions: protein: recombinant; tags: N-terminal GST; dsDNA, one strand shown
T1 sequence: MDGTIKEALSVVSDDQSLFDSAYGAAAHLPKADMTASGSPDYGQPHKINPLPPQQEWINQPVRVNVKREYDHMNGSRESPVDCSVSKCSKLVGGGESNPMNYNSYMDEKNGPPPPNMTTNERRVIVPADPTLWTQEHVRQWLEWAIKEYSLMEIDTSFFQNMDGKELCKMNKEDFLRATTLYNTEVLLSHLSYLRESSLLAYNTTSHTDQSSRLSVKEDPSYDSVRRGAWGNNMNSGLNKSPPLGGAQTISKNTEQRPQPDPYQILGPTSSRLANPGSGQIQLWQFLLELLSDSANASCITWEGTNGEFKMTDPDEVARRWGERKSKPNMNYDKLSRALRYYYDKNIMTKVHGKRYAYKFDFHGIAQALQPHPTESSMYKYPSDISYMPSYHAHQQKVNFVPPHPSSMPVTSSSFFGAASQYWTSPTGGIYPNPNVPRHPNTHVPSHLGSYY
In short: (§1)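 A tag-only sample was pooled with DNA-barcoded human transcription factors that had been expressed in yeast as GST fusions and captured on glutathione beads. The pools were incubated for 30 min at room temperature with 200 nmole of a random double-stranded 16-mer DNA library in Tris/NaCl/DTT/glycerol buffer, then washed, crosslinked with 0.1% formaldehyde, proximity-ligated (BsaI/T4 ligase, 1 h, 37 °C), PCR-amplified and sequenced on an Illumina NextSeq500. Binding signal is each hexamer's read frequency for a factor divided by its frequency for the tag-only sample.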

ELK1 = biological target: T2, ELK1 (Homo sapiens, UniProt P19419 1-428); conditions: protein: recombinant; tags: N-terminal GST; dsDNA, one strand shown
T2 sequence: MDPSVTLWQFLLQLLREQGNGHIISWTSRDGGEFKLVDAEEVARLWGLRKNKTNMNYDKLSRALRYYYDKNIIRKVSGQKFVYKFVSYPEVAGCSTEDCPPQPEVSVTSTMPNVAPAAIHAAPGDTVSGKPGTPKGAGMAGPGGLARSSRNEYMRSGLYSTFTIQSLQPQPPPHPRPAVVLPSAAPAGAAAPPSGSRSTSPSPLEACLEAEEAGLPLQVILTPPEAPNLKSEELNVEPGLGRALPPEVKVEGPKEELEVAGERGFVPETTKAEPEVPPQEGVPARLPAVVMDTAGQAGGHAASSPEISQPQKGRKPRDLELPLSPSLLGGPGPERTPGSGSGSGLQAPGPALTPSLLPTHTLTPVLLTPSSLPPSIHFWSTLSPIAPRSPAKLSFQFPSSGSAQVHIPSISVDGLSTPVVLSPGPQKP
In short: as §1

GABPA = biological target: T3, GABPA (Homo sapiens, UniProt Q06546 1-454); conditions: protein: recombinant; tags: N-terminal GST; dsDNA, one strand shown
T3 sequence: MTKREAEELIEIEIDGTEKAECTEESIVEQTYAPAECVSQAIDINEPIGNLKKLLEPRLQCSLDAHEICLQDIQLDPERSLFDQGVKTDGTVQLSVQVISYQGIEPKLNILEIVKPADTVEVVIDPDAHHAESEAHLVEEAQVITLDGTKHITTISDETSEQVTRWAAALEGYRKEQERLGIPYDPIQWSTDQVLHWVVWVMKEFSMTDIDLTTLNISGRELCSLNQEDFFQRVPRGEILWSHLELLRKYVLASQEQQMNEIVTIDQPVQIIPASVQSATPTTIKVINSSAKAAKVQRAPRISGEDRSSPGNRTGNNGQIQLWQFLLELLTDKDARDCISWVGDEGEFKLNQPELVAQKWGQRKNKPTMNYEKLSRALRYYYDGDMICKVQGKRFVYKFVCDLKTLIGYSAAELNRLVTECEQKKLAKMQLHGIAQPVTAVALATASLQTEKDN
In short: as §1

ERG = biological target: T4, ERG (Homo sapiens, UniProt P11308 1-479); conditions: protein: recombinant; tags: N-terminal GST; dsDNA, one strand shown
T4 sequence: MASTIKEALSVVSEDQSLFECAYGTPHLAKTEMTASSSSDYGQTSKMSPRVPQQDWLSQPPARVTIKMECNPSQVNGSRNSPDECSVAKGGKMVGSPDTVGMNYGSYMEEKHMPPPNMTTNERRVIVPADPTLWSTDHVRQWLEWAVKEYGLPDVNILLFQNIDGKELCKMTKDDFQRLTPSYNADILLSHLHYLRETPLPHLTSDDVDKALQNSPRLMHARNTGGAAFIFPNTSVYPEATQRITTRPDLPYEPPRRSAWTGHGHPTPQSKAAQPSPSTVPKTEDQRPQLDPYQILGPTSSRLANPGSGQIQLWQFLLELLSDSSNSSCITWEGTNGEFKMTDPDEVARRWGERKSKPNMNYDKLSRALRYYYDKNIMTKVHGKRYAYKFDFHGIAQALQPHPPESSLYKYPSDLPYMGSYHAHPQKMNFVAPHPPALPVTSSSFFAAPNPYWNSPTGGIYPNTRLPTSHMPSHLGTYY
In short: as §1

ELF1 = ELF1 (Homo sapiens, UniProt P32519 1-619); conditions: protein: recombinant; tags: N-terminal GST; dsDNA, one strand shown
Sequence of ELF1 (P32519 whole entry): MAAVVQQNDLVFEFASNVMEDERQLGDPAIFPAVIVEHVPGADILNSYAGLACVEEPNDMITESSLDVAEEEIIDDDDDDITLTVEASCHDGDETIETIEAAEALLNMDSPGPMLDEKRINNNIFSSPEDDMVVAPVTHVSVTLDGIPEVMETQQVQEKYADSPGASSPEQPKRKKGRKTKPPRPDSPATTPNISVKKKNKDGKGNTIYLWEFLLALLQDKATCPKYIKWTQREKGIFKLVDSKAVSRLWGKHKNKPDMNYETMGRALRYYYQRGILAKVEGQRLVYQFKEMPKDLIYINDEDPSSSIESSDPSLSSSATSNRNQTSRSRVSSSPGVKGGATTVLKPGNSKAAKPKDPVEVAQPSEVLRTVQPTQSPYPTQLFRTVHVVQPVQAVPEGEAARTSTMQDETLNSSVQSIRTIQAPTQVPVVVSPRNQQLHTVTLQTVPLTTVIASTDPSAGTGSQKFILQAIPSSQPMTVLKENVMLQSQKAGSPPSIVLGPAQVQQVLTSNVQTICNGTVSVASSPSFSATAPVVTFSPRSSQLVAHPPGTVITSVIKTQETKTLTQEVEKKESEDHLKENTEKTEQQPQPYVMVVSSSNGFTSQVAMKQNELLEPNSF
In short: as §1

EHF = biological target: T5, EHF (Homo sapiens, UniProt Q9NZC4 1-300); conditions: protein: recombinant; tags: N-terminal GST; dsDNA, one strand shown
T5 sequence: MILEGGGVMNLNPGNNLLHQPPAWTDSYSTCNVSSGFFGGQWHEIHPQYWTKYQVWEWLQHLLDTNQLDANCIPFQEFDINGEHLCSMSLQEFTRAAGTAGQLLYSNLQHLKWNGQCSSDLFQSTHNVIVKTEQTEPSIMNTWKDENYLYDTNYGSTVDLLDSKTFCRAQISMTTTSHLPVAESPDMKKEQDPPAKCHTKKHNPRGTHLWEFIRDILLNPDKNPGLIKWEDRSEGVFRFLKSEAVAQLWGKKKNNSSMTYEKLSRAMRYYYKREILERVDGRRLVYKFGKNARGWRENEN
In short: as §1

SPI1 = SPI1 (Homo sapiens, UniProt P17947 1-270); conditions: protein: recombinant; tags: N-terminal GST; dsDNA, one strand shown
In short: as §1

SPIB = SPIB (Homo sapiens, UniProt Q01892 1-262); conditions: protein: recombinant; tags: N-terminal GST; dsDNA, one strand shown
Sequence of SPIB (Q01892 whole entry): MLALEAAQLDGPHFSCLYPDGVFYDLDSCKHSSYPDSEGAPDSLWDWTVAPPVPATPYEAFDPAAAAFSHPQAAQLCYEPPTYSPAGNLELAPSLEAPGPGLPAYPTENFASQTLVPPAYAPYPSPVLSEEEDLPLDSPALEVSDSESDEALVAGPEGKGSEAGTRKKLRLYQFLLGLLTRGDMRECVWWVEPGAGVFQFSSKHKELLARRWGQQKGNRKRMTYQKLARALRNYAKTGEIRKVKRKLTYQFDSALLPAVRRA
In short: as §1

ELK3 = biological target: T6, ELK3 (Homo sapiens, UniProt P41970 1-407); conditions: protein: recombinant; tags: N-terminal GST; dsDNA, one strand shown
T6 sequence: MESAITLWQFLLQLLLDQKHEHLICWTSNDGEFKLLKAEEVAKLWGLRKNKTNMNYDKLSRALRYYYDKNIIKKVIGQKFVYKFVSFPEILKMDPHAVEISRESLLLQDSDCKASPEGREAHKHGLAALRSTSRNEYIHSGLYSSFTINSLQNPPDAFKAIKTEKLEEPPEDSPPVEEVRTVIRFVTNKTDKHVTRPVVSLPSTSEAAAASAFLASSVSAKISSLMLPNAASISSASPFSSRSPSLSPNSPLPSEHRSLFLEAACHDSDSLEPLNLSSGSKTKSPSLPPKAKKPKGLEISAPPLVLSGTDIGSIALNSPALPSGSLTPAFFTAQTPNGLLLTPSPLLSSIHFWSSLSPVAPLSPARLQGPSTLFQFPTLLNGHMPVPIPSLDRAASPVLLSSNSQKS
In short: as §1

ETV5 = ETV5 (Homo sapiens, UniProt P41161 1-510); conditions: protein: recombinant; tags: N-terminal GST; dsDNA, one strand shown
Sequence of ETV5 (P41161 whole entry): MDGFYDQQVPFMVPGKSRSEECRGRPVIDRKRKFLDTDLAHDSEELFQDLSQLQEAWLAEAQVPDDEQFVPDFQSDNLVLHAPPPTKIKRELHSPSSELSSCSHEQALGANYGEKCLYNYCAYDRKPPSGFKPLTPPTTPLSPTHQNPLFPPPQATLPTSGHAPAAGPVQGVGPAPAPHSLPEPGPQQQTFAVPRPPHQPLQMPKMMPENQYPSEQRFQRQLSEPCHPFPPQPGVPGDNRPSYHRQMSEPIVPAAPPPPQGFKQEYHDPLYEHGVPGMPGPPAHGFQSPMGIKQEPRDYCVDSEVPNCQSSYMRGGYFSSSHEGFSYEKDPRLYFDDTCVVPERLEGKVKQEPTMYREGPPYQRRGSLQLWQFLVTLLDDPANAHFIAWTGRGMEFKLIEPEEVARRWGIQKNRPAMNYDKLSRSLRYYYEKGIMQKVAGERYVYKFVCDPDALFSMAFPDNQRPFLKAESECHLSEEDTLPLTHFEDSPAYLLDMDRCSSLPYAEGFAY
In short: as §1

HSF1 = HSF1 (Homo sapiens, UniProt Q00613 1-529); conditions: protein: recombinant; tags: N-terminal GST; chain copies: 3; dsDNA, one strand shown
Sequence of HSF1 (Q00613 whole entry): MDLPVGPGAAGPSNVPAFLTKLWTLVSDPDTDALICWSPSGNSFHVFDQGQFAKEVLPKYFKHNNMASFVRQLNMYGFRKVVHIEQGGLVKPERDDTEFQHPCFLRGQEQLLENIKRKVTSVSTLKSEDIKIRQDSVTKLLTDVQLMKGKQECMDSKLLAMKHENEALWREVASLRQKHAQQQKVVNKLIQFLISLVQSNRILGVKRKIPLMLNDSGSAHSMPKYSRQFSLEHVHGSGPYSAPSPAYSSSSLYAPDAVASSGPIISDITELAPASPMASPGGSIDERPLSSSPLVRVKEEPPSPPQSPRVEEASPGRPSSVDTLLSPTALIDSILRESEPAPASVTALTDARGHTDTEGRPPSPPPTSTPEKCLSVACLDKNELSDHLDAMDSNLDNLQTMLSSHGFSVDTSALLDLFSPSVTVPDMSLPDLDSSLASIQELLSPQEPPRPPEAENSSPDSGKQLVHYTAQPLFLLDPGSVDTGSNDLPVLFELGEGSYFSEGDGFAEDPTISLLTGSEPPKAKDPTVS
In short: as §1

SPIC = biological target: T7, SPIC (Homo sapiens, UniProt Q8N5J4 1-248); conditions: protein: recombinant; tags: N-terminal GST; dsDNA, one strand shown
T7 sequence: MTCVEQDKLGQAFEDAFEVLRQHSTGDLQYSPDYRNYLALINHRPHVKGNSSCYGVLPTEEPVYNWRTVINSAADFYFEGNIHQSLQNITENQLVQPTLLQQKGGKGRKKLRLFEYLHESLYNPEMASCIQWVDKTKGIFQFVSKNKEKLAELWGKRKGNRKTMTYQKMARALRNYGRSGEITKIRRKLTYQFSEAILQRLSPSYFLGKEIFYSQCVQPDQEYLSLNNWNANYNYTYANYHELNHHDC
In short: as §1

ELF4 = ELF4 (Homo sapiens, UniProt Q99607 1-663); conditions: protein: recombinant; tags: N-terminal GST; dsDNA, one strand shown
Sequence of ELF4 (Q99607 whole entry): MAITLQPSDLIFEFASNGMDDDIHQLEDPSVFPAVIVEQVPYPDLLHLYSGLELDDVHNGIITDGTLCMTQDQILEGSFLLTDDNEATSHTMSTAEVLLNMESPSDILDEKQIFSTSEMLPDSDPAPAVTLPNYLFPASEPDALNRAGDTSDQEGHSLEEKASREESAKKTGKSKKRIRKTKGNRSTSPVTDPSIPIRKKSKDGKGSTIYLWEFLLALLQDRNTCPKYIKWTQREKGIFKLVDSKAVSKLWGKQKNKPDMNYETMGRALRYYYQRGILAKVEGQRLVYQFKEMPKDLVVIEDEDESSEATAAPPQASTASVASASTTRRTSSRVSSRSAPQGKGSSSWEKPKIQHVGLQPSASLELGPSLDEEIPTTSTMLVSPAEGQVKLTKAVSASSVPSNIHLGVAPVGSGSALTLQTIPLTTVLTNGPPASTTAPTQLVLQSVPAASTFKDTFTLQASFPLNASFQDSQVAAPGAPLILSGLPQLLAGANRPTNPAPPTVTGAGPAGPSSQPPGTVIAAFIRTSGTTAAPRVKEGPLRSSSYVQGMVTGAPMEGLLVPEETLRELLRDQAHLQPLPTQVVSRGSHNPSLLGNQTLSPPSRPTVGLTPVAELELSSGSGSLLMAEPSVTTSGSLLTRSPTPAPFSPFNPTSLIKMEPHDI
In short: as §1

ELK4 = biological target: T8, ELK4 (Homo sapiens, UniProt P28324-2 1-405); conditions: protein: recombinant; tags: N-terminal GST; dsDNA, one strand shown
T8 sequence: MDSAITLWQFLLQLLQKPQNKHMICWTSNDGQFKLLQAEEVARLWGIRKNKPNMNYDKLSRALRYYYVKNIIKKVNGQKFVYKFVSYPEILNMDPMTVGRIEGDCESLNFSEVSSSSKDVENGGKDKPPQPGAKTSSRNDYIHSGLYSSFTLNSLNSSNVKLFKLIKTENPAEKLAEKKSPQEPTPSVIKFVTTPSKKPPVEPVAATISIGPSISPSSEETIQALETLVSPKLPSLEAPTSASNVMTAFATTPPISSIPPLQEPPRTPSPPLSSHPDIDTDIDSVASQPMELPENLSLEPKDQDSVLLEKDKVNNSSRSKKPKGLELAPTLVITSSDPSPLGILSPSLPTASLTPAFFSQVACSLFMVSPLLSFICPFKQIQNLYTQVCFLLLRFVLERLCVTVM
In short: as §1

ETV2 = biological target: T9, ETV2 (Homo sapiens, UniProt O00321 1-342); conditions: protein: recombinant; tags: N-terminal GST; dsDNA, one strand shown
T9 sequence: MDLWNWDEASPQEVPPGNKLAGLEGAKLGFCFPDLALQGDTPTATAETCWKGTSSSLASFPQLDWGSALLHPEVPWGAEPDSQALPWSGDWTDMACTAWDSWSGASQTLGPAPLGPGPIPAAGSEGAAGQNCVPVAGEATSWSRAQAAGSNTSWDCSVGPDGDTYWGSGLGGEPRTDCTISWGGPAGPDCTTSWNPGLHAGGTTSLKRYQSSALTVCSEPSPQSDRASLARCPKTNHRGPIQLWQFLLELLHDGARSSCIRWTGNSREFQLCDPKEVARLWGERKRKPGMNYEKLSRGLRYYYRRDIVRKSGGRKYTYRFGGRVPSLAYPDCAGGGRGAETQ
In short: as §1

CRX = CRX (Homo sapiens, UniProt O43186 1-299); conditions: protein: recombinant; tags: N-terminal GST; dsDNA, one strand shown
Sequence of CRX (O43186 whole entry): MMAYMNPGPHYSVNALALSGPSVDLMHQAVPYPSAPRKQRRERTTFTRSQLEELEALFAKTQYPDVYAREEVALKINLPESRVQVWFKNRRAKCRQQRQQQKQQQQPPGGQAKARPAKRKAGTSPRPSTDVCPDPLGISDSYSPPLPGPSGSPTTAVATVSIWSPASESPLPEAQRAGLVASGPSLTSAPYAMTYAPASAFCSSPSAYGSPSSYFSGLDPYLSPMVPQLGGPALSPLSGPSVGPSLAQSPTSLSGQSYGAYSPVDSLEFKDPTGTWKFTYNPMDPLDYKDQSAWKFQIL
In short: as §1

ETV1 = ETV1 (Homo sapiens, UniProt P50549 1-477); conditions: protein: recombinant; tags: N-terminal GST; dsDNA, one strand shown
Sequence of ETV1 (P50549 whole entry): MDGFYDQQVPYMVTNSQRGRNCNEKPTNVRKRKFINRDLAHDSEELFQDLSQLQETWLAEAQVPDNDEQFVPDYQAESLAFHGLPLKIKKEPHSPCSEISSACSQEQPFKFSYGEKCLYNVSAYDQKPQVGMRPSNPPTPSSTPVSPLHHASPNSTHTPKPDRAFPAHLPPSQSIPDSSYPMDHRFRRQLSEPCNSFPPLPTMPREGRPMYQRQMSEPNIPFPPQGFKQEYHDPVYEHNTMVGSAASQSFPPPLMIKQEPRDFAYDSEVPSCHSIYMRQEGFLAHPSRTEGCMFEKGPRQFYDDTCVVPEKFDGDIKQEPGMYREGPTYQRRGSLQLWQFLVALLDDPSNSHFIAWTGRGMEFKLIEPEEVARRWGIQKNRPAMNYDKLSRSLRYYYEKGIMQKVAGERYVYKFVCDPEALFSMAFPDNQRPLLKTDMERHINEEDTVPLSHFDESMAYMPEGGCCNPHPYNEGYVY
In short: as §1

FEV = biological target: T10, FEV (Homo sapiens, UniProt Q99581 1-238); conditions: protein: recombinant; tags: N-terminal GST; dsDNA, one strand shown
T10 sequence: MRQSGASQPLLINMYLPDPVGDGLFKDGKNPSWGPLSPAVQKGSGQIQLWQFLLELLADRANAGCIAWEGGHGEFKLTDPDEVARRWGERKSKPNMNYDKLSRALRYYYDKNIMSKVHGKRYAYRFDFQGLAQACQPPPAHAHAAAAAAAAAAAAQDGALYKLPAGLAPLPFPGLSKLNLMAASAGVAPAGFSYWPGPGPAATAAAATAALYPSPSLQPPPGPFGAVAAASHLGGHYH
In short: as §1

| Sequence | binding signal (FLI1) | binding signal (ELK1) | binding signal (GABPA) | binding signal (ERG) | binding signal (ELF1) | binding signal (EHF) | binding signal (SPI1) | binding signal (SPIB) | binding signal (ELK3) | binding signal (ETV5) | binding signal (HSF1) | binding signal (SPIC) | binding signal (ELF4) | binding signal (ELK4) | binding signal (ETV2) | binding signal (CRX) | binding signal (ETV1) | binding signal (FEV) |
| --- | --- | --- | --- | --- | --- | --- | --- | --- | --- | --- | --- | --- | --- | --- | --- | --- | --- | --- |
| TTGAAC | 1.13 fold enrichment (6-mer frequency, TF over GST control) | 1.1 fold enrichment (6-mer frequency, TF over GST control) | 1.08 fold enrichment (6-mer frequency, TF over GST control) | 1.01 fold enrichment (6-mer frequency, TF over GST control) | 1.15 fold enrichment (6-mer frequency, TF over GST control) | 1.11 fold enrichment (6-mer frequency, TF over GST control) | 1.04 fold enrichment (6-mer frequency, TF over GST control) | 1.12 fold enrichment (6-mer frequency, TF over GST control) | 1.12 fold enrichment (6-mer frequency, TF over GST control) | 1.05 fold enrichment (6-mer frequency, TF over GST control) | 1.02 fold enrichment (6-mer frequency, TF over GST control) | 1.06 fold enrichment (6-mer frequency, TF over GST control) | 1.12 fold enrichment (6-mer frequency, TF over GST control) | 1.32 fold enrichment (6-mer frequency, TF over GST control) | 1.27 fold enrichment (6-mer frequency, TF over GST control) | 1.03 fold enrichment (6-mer frequency, TF over GST control) | 1.08 fold enrichment (6-mer frequency, TF over GST control) |  |
| TCGATA | 1.17 fold enrichment (6-mer frequency, TF over GST control) | 1.03 fold enrichment (6-mer frequency, TF over GST control) | 1.08 fold enrichment (6-mer frequency, TF over GST control) | 1.1 fold enrichment (6-mer frequency, TF over GST control) | 1.11 fold enrichment (6-mer frequency, TF over GST control) | 1.12 fold enrichment (6-mer frequency, TF over GST control) | 1.12 fold enrichment (6-mer frequency, TF over GST control) | 1.03 fold enrichment (6-mer frequency, TF over GST control) | 1.06 fold enrichment (6-mer frequency, TF over GST control) | 1.07 fold enrichment (6-mer frequency, TF over GST control) | 1.35 fold enrichment (6-mer frequency, TF over GST control) | 1.28 fold enrichment (6-mer frequency, TF over GST control) | 1.15 fold enrichment (6-mer frequency, TF over GST control) | 1.16 fold enrichment (6-mer frequency, TF over GST control) | 1.16 fold enrichment (6-mer frequency, TF over GST control) | 1.24 fold enrichment (6-mer frequency, TF over GST control) | 1.03 fold enrichment (6-mer frequency, TF over GST control) | 1.05 fold enrichment (6-mer frequency, TF over GST control) |
